14 compounds from PubChem BioAssay (NCI) can be followed below.

About 83,000 compounds went through this panel and 20% of them were active in at least one assay; those are over-represented in the sample as a whole.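 Activity criterion: percent growth below 10, measured after cells in 96-well plates were exposed to a single compound concentration for 48 hours.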 A number with no mark means an inactive call. Active and inactive are the calls of the source.

Some test systems named below: T-47D breast; BT-549 breast; MDA-MB-435 melanoma; SW-620 colon; MCF7 breast; HCT-116 colon; HCC-2998 colon; KM12 colon.
Assay in all cases: NCI-60 one-dose screen, 48 h (100 = growth as untreated, 0 = no growth, -100 = all killed)
Holding throughout (conditions): 10 µM unless noted

Take `CNCCCn1c2c(c3ccc(F)cc3c1=O)C(=O)c1cc(OC)cnc1-2`: the growth was -2.54% (active) with T-47D breast; -6.14% (active) with BT-549 breast; 4.12% (active) in the assay on MDA-MB-435 melanoma; -2.67% (active) in the assay on SW-620 colon; 0.0252% (active) in the assay on MCF7 breast; -78% (active) with HCT-116 colon. In addition, the growth was 8% (active) in the assay with HCC-2998 colon and -0.739% (active) with KM12 colon.
Turning to `COc1ccc(-c2cc(-c3nnc(SCC(=O)Nc4ccc(C(C)=O)cc4)n3-c3ccccc3)c3ccccc3n2)cc1OC`, the growth with T-47D breast was 84%; with BT-549 breast it was 86.1%; with MDA-MB-435 melanoma, 105%; in the assay on SW-620 colon, 104%; in the assay with MCF7 breast it was 95.2%; in the assay with HCT-116 colon it was 83.4%. For the same compound, the growth was 99.6% with HCC-2998 colon and 95.9% in the assay with KM12 colon.
Turning to `C/C(=C\CCc1ccoc1)CC/C=C(\C)CCCN1CCOCC1`, the growth was 27.4% in the assay on T-47D breast; 58.9% in the assay on BT-549 breast; 71.8% with MDA-MB-435 melanoma; 57.8% with SW-620 colon; 28.1% in the assay with MCF7 breast; 39.2% in the assay with HCT-116 colon. In addition, the growth was 62.3% in the assay on HCC-2998 colon and 56.9% with KM12 colon.
In the case of `O=[N+]([O-])c1cc([N+](=O)[O-])c(N2CCCC2)cc1NN=C(c1ccc(O)cc1)c1ccc(O)cc1`, the growth in the assay with T-47D breast was -7.05% (active); with BT-549 breast, 86.6%; in the assay on MDA-MB-435 melanoma it was 76.1%; with SW-620 colon, 107%; in the assay on MCF7 breast, 9.54% (active); in the assay on HCT-116 colon it was 8% (active). Besides, the growth with HCC-2998 colon is 4.45% (active); in the assay on KM12 colon it was 85.7%.
As to `c1ccc2nc(N/N=C3\CCCCC3C3CCCCC3)ccc2c1` (configuration not stated), the growth with T-47D breast is 40.4%; in the assay with BT-549 breast, 61%; in the assay on MDA-MB-435 melanoma, 78.8%; with SW-620 colon, 44.2%; with MCF7 breast it was 58.1%; with HCT-116 colon, 6.79% (active). Besides, the figures for the growth with HCC-2998 colon and with KM12 colon were 64.2% and 38.4%, respectively.
For the compound `O=C(Nc1ccccc1S)c1ccccc1`, the growth in the assay with T-47D breast was 105%; with BT-549 breast, 99.9%; with MDA-MB-435 melanoma, 101%; in the assay on SW-620 colon, 98.5%; in the assay on MCF7 breast, 91.1%; in the assay on HCT-116 colon, 96.2%. For the same compound, the growth was 109% in the assay with HCC-2998 colon and 104% with KM12 colon.
In the case of `CCOC(=O)C1C(=O)NC(C(=O)OCC)(C(=O)OCC)C1CC` (configuration not stated), the growth in the assay on T-47D breast was 109%; with BT-549 breast it was 112%; with MDA-MB-435 melanoma, 115%; in the assay with SW-620 colon, 115%; in the assay with MCF7 breast, 104%; in the assay on HCT-116 colon, 110%. The values for the growth in the assay with HCC-2998 colon and in the assay on KM12 colon were 108% and 112%, respectively.
Turning to `COc1cc(C2CC(C3C(=O)N(C)C(=O)N(C)C3=O)=NN2C=O)cc(OC)c1OC` (configuration not stated), the growth was 83.8% in the assay with T-47D breast; 106% in the assay on BT-549 breast; 101% with MDA-MB-435 melanoma; 97.7% in the assay on SW-620 colon; 97.6% with MCF7 breast; 102% in the assay on HCT-116 colon. Further, the growth is 100% in the assay on HCC-2998 colon and 102% with KM12 colon.
For the compound `COC(=O)[C@H](CCCCNC(=O)OCc1ccccc1)NC(=O)[C@@H](NC(=O)Nc1cc(C(F)(F)F)cc(C(F)(F)F)c1)C(C)C`, the growth was -57.6% [100 µM] (active) with T-47D breast; 47.1% [100 µM] in the assay on BT-549 breast; -86% [100 µM] (active) in the assay with MDA-MB-435 melanoma; -14.6% [100 µM] (active) in the assay with SW-620 colon; -18.2% [100 µM] (active) with MCF7 breast; -86.6% [100 µM] (active) in the assay with HCT-116 colon. The values for the growth in the assay with HCC-2998 colon and in the assay with KM12 colon were -43.4% [100 µM] (active) and 7.99% [100 µM] (active), respectively.
Regarding `Cc1ccc2nc(-c3ccc(N(C)C)c(Br)c3)cn2c1`, the growth is 109% in the assay with T-47D breast; 71.4% in the assay on BT-549 breast; 63.4% with MDA-MB-435 melanoma; 100% in the assay with SW-620 colon; 76.8% with MCF7 breast; 33% with HCT-116 colon. The growth with HCC-2998 colon is 100%; with KM12 colon it was 95.4%.
On to `Cc1cc(C(=O)Nc2ccc3cc(CN4CCOCC4)ccc3n2)c(C)n1-c1ccccc1`, for which the growth was -2.49% (active) in the assay with T-47D breast; -1.74% (active) in the assay on BT-549 breast; 4.74% (active) in the assay with MDA-MB-435 melanoma; 64.1% in the assay with SW-620 colon; 7.41% (active) with MCF7 breast; 29.4% in the assay on HCT-116 colon. Moreover, the growth was 50.8% in the assay with HCC-2998 colon and 11% in the assay on KM12 colon.
Take `O=[N+]([O-])c1ccc(N=Nc2c(Cl)cc(O)cc2Cl)cc1`: the growth in the assay with T-47D breast is 4.24% (active); in the assay with BT-549 breast, -33.6% (active); with MDA-MB-435 melanoma, -24.4% (active); in the assay with SW-620 colon, -10% (active); with MCF7 breast, 1.11% (active); in the assay with HCT-116 colon it was -57.2% (active). For the same compound, the growth is 5.82% (active) in the assay with HCC-2998 colon and -39.8% (active) with KM12 colon.
For the compound `O=c1c2ccccc2c2nccn2c2cc(Cl)ccc12`, the growth with T-47D breast is 84.6%; with BT-549 breast, 89%; in the assay with MDA-MB-435 melanoma it was 94.5%; with SW-620 colon it was 80.7%; in the assay on MCF7 breast it was 122%; in the assay on HCT-116 colon it was 76.4%. Also, the growth in the assay with HCC-2998 colon was 67.3%; in the assay on KM12 colon, 150%.
For the compound `NS(=O)(=O)c1ccc(-n2ncc3c(N/N=C/c4ccccc4)ncnc32)cc1`, the growth was 94.6% in the assay with T-47D breast; 113% with BT-549 breast; 88.4% in the assay on MDA-MB-435 melanoma; 94.6% in the assay with SW-620 colon; 91% in the assay on MCF7 breast; 83.2% in the assay with HCT-116 colon. Further, the growth is 74.7% in the assay with HCC-2998 colon and 102% with KM12 colon.
